# Results: PubChem BioAssay (EPA / NIEHS)
# Inconclusive results are not listed. Calls of active or inactive are those of the source. The calls were made as follows, unless noted: active = hit-call score of the fitted dose curve at least 0.9, where 1 is the maximum; inconclusive = response in the unintended direction; inactive = score below 0.9.
# Legend:
# [1] = ATG_TCF_b_cat_CIS: Attagene CIS-FACTORIAL HepG2 Assay for human T-Cell-Factor with beta-catenin (TCF/b-cat) (AID 2282965; active = hit-call score of the fitted dose curve at least 0.9, where 1 is the maximum; inactive = score below 0.9); settings: HepG2 TCF/beta-catenin cis-reporter transcription, actives raise or lower the signal
# Outline: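 Measured: reporter mRNA in HepG2 transiently transfected with cis-promoter reporter units, 24 h after chemical addition. Fitting was bidirectional, DMSO as negative control.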
# [2] = ATG_VDRE_CIS: Attagene CIS-FACTORIAL HepG2 Assay for human Vitamin D Receptor Element (VDRE) (AID 2282968; active = hit-call score of the fitted dose curve at least 0.9, where 1 is the maximum; inactive = score below 0.9); settings: HepG2 VDRE cis-reporter transcription, actives raise or lower the signal
# Outline: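 Readout is VDRE-driven reporter mRNA reflecting endogenous factor activity in human HepG2 cells, sampled 24 h post-dose. Quantification used labelled RT-PCR products separated by capillary electrophoresis; bidirectional analysis relative to DMSO.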
# [3] = biological target: Nuclear receptor subfamily 1 group I member 3 (Homo sapiens) (UniProt Q14994); experiment: ATG_CAR_TRANS: Attagene TRANS-FACTORIAL HepG2 Assay for human Constitutive Androstane Receptor (CAR) (AID 2282969); settings: HepG2 Attagene TRANS-FACTORIAL CAR reporter;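 also: activators raise reporter mRNA above DMSO so AC50 marks induction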
# Outline: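 Signal is reporter mRNA induction relative to DMSO, measured 24 h after dosing by RT-PCR with fluorescent primer extension and capillary electrophoresis. Human HepG2 liver cells carried transiently transfected chimeric NR-Gal4/GAL4-UAS reporter constructs.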
# [4] = biological target: Steroid hormone receptor ERR1 (Homo sapiens) (UniProt P11474); experiment: ATG_ERRa_TRANS: Attagene TRANS-FACTORIAL HepG2 Assay for human Estrogen-Related Receptor alpha (ERRa) (AID 2282971); settings: HepG2 Attagene TRANS reporter, ERRa transactivation
# Outline: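 Transfected HepG2, 24 h dosing, ERRa-Gal4 chimera driving GAL4-UAS reporter. Readout: reporter mRNA via RT-PCR plus capillary electrophoresis (fluorescence). Positive direction vs DMSO control.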
# [5] = biological target: X-box-binding protein 1 (Homo sapiens) (UniProt P17861); experiment: ATG_Xbp1_CIS: Attagene CIS-FACTORIAL HepG2 Assay for human X-box Binding Protein 1 (XBP1) (AID 2282972; active = hit-call score of the fitted dose curve at least 0.9, where 1 is the maximum; inactive = score below 0.9); settings: HepG2 XBP1 cis-element reporter, Attagene multiplex; actives raise or lower the signal
# Outline: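 Reporter transcripts were quantified by RT-PCR with fluorescent primer extension and capillary electrophoresis after 24 h chemical exposure. Cells: transiently transfected HepG2 carrying cis-regulated reporter constructs; data fitted bidirectionally relative to DMSO.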
# [6] = ATG_GAL4_TRANS: Attagene TRANS-FACTORIAL HepG2 Assay for GAL4 (Internal Marker) (AID 2282976); settings: HepG2 Attagene TRANS GAL4 internal marker reporter
# Outline: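 RT-PCR/capillary electrophoresis readout of reporter mRNA. HepG2, transient MRTU transfection (GAL4-UAS reporters), 24 h compound exposure. Background-control endpoint, positive direction vs DMSO baseline.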
# [7] = biological target: Estrogen-related receptor gamma (Homo sapiens) (UniProt P62508); experiment: ATG_ERRg_TRANS: Attagene TRANS-FACTORIAL HepG2 Assay for human Estrogen-Related Receptor gamma (ERRg) (AID 2282977); settings: HepG2 Attagene TRANS reporter, ERRg transactivation;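 also: hits increase reporter signal over DMSO so potencies reflect activators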
# Outline: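 Induction of reporter transcripts through a chimeric NR-Gal4 protein is quantified in transfected human HepG2 liver cells after 24 h chemical exposure, using RT-PCR with capillary electrophoresis detection and DMSO as baseline.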
# [8] = biological target: Bile acid receptor (Homo sapiens) (UniProt Q96RI1); experiment: ATG_FXR_TRANS: Attagene TRANS-FACTORIAL HepG2 Assay for Farnesoid X Receptor (FXR) (AID 2282979); settings: HepG2 Attagene TRANS FXR-GAL4 reporter transcription;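 also: hits raise reporter mRNA above DMSO so AC50 marks FXR activation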
# Outline: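 Read-out: fluorescent reporter transcripts quantified by capillary electrophoresis after RT-PCR of total RNA. Source cells were HepG2 transiently carrying chimeric NR-GAL4 plus GAL4-UAS reporter units, dosed 24 h. Activity fitted upward relative to DMSO baseline.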
# [9] = biological target: Oxysterols receptor LXR-alpha (Homo sapiens) (UniProt Q13133); experiment: ATG_LXRa_TRANS: Attagene TRANS-FACTORIAL HepG2 Assay for human Liver X Receptor alpha (LXRa) (AID 2282980); settings: HepG2 Attagene TRANS reporter, LXRa transactivation
# Outline: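 Read-out: reporter transcript levels by RT-PCR plus capillary electrophoresis, fluorescence intensity. Transiently transfected HepG2, exogenous NR-GAL4 chimera, GAL4-UAS reporters; 24 h compound exposure. Activity = increase over DMSO negative control.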
# [10] = biological target: Oxysterols receptor LXR-beta (Homo sapiens) (UniProt P55055); experiment: ATG_LXRb_TRANS: Attagene TRANS-FACTORIAL HepG2 Assay for human Liver X Receptor beta (LXRb) (AID 2282981); settings: HepG2 Attagene TRANS GAL4-LXRb reporter, mRNA
# Outline: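 After 24 h chemical treatment of transfected HepG2 cells carrying exogenous NR-Gal4 chimeras, reporter mRNA was quantified by fluorescent RT-PCR and capillary electrophoresis; activity taken as increase over DMSO controls.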
# [11] = biological target: Hepatocyte nuclear factor 4-alpha (Homo sapiens) (UniProt P41235); experiment: ATG_HNF4a_TRANS: Attagene TRANS-FACTORIAL HepG2 Assay for human Hepatocyte Nuclear Factor 4 alpha (HNF4a) (AID 2282982); settings: HepG2 HNF4a transactivation reporter, mRNA readout
# Outline: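 Activity of an exogenous HNF4a–Gal4 fusion scored as induced GAL4-UAS reporter transcripts after 24 h chemical exposure of transfected human HepG2 cells. Read-out via RT-PCR with 6-FAM labelling and capillary electrophoresis; rise over DMSO baseline.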
# [12] = ATG_M_06_TRANS: Attagene TRANS-FACTORIAL HepG2 Assay for M06 Transcription Factor (Internal Marker) (AID 2282983); settings: HepG2 Attagene TRANS M06 internal marker reporter
# Outline: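 Read-out: fluorescent reporter cDNA fragments resolved by capillary electrophoresis after RT-PCR and HpaI cut. Source cells were HepG2 carrying transfected multi-reporter GAL4 constructs, dosed 24 h. Increase over DMSO control analysed.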
# [13] = ATG_M_32_TRANS: Attagene TRANS-FACTORIAL HepG2 Assay for M32 Transcription Factor (Internal Marker) (AID 2282984); settings: HepG2 Attagene TRANS M32 internal marker reporter;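 also: transcript level of a background control reporter unit measured by RT-PCR and capillary electrophoresis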
# Outline: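 Internal background reporter in transfected HepG2: after 24 h chemical exposure, RNA reverse-transcribed, reporter cDNA amplified, fluorescently labelled and HpaI-cut, then sized by capillary electrophoresis. Gain of signal fitted against DMSO control.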
# [14] = biological target: Estrogen receptor (Homo sapiens) (UniProt P03372); experiment: ATG_ERa_TRANS: Attagene TRANS-FACTORIAL HepG2 Assay for human Estrogen Receptor alpha (ERa) (AID 2282970); settings: HepG2 Attagene TRANS ERa GAL4 reporter, mRNA
# Outline: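 Reporter mRNA induction after 24 hours, detected by fluorescent RT-PCR and capillary electrophoresis, gives the read-out. Cells are HepG2 transiently transfected with GAL4-UAS reporter transcription units responding to chimeric NR-Gal4. Activity is taken as gain of signal over DMSO baseline.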
# [15] = biological target: Nuclear receptor subfamily 4 group A member 2 (Homo sapiens) (UniProt P43354); experiment: ATG_NURR1_TRANS: Attagene TRANS-FACTORIAL HepG2 Assay for human Nuclear Receptor Related Protein 1 (NURR1) (AID 2282985); settings: HepG2 Attagene TRANS reporter, mRNA readout
# Outline: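 Reporter transcript induction, measured by RT-PCR with fluorescent labelling, HpaI digestion and capillary electrophoresis, after 24 hr dosing of human HepG2 cells transiently expressing an exogenous NR-Gal4 fusion with GAL4-UAS-driven reporters; DMSO as baseline.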
# [16] = biological target: Transcriptional activator Myb (Homo sapiens) (UniProt P10242); experiment: ATG_Myb_CIS: Attagene CIS-FACTORIAL HepG2 Assay for human Myeloblastosis (Myb) Proto-Oncogene Transcription Factor (AID 2282986; active = hit-call score of the fitted dose curve at least 0.9, where 1 is the maximum; inactive = score below 0.9); settings: HepG2 Attagene CIS-FACTORIAL Myb reporter transcription; actives raise or lower the signal
# Outline: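 Multiplexed cis-reporter system in HepG2: transient transfection, 24 h treatment, mRNA readout by RT-PCR and capillary electrophoresis. Both increases and decreases are scored versus DMSO negative control.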
# [17] = ATG_TGFb_CIS: Attagene CIS-FACTORIAL HepG2 Assay for human Transforming Growth Factor (TGF) (AID 2282967; active = hit-call score of the fitted dose curve at least 0.9, where 1 is the maximum; inactive = score below 0.9); settings: HepG2 Attagene CIS TGFb reporter, mRNA transcription; actives raise or lower the signal
# Outline: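 Endogenous TGFB1-linked transcription factor activity read as reporter mRNA via RT-PCR and capillary electrophoresis, 24 h after dosing transiently transfected HepG2 cells. Gain or loss of signal fitted relative to DMSO.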
# [18] = biological target: Glucocorticoid receptor (Homo sapiens) (UniProt P04150); experiment: ATG_GR_TRANS: Attagene TRANS-FACTORIAL HepG2 Assay for human Glucocorticoid Receptor (GR) (AID 2282978); settings: HepG2 Attagene TRANS GR reporter, mRNA transcription;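 also: activators score as hits since higher reporter transcript over DMSO is fitted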
# Outline: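 HepG2 transient transfection, multiple reporter units, GAL4-UAS under NR-GAL4 chimera control. 24 h treatment. Reporter mRNA by RT-PCR/CE fluorescence, DMSO as negative control.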
# Glucocorticoid receptor (Homo sapiens), sequence (P04150 whole entry, looked up, the tested form may be a part): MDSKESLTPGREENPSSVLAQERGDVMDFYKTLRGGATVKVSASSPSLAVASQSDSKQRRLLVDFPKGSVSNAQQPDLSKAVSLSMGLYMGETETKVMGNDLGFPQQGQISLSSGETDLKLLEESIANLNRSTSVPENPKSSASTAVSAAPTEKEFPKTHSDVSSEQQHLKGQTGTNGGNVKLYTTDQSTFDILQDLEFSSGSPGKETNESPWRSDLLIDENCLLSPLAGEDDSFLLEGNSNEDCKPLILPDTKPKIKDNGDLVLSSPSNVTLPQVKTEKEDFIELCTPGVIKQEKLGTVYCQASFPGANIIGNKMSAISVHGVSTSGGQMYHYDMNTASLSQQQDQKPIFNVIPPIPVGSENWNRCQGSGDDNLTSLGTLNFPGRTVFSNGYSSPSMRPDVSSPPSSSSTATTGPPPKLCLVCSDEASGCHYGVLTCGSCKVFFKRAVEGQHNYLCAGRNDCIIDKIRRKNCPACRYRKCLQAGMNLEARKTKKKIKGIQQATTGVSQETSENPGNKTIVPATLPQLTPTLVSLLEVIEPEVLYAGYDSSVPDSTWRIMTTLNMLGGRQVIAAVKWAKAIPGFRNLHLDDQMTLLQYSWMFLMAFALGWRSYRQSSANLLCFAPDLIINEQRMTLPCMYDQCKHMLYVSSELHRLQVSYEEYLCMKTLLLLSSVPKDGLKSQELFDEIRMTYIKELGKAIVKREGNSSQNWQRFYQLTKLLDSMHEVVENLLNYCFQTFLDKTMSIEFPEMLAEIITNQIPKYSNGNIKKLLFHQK
# Hepatocyte nuclear factor 4-alpha (Homo sapiens), sequence (P41235 whole entry, looked up, the tested form may be a part): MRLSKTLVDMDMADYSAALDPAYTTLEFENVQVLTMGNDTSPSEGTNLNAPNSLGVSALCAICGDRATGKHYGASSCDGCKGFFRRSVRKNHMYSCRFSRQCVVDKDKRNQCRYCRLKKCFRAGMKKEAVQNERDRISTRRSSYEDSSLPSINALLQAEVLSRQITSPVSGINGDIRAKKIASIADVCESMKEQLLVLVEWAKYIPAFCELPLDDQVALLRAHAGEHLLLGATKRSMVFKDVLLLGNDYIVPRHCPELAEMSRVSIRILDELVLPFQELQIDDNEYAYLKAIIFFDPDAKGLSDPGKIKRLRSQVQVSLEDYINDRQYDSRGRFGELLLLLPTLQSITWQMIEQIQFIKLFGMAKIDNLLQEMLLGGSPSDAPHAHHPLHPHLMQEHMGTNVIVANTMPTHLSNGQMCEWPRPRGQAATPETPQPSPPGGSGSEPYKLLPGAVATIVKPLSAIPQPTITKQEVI
# Oxysterols receptor LXR-alpha (Homo sapiens), sequence (Q13133 whole entry, looked up, the tested form may be a part): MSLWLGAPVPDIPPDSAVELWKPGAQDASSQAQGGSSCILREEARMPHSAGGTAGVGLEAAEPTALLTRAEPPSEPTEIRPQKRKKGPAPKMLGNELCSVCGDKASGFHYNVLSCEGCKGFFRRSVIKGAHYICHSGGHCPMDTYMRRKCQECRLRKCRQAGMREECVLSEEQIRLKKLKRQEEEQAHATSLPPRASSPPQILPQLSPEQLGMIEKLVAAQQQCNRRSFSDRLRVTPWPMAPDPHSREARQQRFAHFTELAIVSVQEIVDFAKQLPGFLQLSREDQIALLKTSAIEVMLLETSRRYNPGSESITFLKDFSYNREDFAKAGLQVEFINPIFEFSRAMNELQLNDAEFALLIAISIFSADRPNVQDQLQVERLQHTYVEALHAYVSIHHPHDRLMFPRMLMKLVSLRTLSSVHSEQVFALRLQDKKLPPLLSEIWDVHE
# Steroid hormone receptor ERR1 (Homo sapiens), sequence (P11474 whole entry, looked up, the tested form may be a part): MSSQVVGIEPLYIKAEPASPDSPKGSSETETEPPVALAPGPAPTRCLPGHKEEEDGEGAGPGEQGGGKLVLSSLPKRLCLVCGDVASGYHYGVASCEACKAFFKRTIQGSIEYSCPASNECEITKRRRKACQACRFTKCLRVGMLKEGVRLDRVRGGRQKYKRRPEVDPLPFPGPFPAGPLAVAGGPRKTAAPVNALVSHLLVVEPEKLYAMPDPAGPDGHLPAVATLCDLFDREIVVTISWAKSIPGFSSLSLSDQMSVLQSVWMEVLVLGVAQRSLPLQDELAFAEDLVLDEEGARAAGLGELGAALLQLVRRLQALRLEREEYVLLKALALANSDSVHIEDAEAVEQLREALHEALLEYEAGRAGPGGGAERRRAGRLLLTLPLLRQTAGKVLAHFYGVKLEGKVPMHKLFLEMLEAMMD
# X-box-binding protein 1 (Homo sapiens), sequence (P17861 whole entry, looked up): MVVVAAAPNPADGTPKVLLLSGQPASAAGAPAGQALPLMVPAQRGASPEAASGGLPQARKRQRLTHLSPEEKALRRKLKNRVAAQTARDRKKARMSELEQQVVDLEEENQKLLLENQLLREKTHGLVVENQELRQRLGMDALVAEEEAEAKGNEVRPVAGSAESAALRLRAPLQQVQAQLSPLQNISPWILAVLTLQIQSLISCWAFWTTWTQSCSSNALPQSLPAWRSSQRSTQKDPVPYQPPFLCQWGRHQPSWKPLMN
# Oxysterols receptor LXR-beta (Homo sapiens), sequence (P55055 whole entry, looked up, the tested form may be a part): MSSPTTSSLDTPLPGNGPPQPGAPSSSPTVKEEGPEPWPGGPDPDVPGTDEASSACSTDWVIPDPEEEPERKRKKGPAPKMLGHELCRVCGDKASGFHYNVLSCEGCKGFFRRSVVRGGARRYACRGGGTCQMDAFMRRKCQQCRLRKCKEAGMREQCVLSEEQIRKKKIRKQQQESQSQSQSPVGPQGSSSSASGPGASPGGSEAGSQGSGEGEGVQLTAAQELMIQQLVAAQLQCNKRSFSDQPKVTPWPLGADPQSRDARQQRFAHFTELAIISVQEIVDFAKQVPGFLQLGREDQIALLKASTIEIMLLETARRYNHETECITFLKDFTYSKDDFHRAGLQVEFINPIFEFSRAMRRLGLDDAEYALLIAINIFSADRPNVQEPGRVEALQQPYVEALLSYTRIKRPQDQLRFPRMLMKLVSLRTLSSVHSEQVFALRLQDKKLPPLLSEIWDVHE
# Estrogen-related receptor gamma (Homo sapiens), sequence (P62508 whole entry, looked up, the tested form may be a part): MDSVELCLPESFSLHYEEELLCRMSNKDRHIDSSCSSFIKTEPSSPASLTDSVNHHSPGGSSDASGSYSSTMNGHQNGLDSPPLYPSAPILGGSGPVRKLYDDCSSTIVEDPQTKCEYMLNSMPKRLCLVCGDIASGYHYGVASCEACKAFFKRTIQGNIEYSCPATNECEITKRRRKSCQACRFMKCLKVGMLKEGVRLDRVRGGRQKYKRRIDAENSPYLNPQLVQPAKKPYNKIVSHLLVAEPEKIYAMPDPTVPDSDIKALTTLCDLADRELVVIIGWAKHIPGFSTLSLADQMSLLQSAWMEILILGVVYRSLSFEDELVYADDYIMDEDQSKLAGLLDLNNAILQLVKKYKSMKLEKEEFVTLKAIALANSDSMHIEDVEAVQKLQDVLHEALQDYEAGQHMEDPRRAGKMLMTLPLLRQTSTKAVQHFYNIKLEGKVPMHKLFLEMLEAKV
# Bile acid receptor (Homo sapiens), sequence (Q96RI1 whole entry, looked up, the tested form may be a part): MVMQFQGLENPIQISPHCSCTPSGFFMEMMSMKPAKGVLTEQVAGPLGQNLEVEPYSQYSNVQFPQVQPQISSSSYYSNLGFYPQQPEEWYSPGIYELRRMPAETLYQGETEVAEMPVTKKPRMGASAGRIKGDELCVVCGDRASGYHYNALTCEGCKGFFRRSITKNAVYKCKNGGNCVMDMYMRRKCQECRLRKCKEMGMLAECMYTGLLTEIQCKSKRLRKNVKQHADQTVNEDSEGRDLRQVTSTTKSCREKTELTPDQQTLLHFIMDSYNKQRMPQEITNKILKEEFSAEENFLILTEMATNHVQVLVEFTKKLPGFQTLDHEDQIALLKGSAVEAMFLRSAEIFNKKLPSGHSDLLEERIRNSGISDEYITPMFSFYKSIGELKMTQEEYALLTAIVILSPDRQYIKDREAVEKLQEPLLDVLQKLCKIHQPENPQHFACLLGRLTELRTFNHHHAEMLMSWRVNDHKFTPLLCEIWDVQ
# Nuclear receptor subfamily 1 group I member 3 (Homo sapiens), sequence (Q14994 whole entry, looked up, the tested form may be a part): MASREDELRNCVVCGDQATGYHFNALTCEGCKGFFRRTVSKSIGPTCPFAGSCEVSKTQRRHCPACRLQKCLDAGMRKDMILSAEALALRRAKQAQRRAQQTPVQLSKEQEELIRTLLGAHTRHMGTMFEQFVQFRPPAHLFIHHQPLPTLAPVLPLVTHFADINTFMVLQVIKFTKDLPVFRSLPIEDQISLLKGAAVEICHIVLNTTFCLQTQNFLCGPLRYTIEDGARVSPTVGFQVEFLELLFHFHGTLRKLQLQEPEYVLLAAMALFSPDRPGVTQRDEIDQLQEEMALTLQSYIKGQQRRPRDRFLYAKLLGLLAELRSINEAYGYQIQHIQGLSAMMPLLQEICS
# Transcriptional activator Myb (Homo sapiens), sequence (P10242 whole entry, looked up): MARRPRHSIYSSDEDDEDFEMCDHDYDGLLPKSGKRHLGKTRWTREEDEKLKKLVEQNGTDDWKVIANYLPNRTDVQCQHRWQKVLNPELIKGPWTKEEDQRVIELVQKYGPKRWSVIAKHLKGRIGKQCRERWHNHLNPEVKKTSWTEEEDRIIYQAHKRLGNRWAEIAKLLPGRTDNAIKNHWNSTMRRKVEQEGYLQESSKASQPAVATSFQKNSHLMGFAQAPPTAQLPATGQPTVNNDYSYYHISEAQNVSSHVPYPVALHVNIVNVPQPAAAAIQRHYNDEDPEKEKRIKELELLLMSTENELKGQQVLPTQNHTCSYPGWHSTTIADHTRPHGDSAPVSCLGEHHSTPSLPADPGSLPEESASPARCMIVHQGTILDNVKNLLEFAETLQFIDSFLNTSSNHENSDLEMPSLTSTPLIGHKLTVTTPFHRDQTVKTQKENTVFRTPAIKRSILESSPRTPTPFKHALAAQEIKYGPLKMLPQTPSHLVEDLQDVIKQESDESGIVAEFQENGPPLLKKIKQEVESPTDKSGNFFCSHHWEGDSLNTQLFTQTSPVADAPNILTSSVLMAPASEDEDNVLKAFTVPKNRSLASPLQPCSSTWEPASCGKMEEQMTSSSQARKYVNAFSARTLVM
compound,measurement,setting,value
O=C(O)CCC(F)(F)C(F)(F)C(F)(F)F,outcome,[1],inactive
same,outcome,[2],inactive
same,outcome,[3],inactive
same,outcome,[4],inactive
same,outcome,[5],inactive
same,outcome,[6],inactive
same,outcome,[7],inactive
same,outcome,[8],inactive
same,outcome,[9],inactive
same,outcome,[10],inactive
same,outcome,[11],inactive
same,outcome,[12],inactive
same,outcome,[13],inactive
O=S(=O)(Cl)C(F)(F)C(F)(F)C(F)(F)C(F)(F)C(F)(F)C(F)(F)C(F)(F)C(F)(F)F,outcome,[1],inactive
same,outcome,[2],inactive
same,AC50,[14],20.7 µM (active)
same,outcome,[4],inactive
same,outcome,[5],inactive
same,outcome,[8],inactive
same,outcome,[9],inactive
same,outcome,[12],inactive
same,outcome,[15],inactive
same,outcome,[16],inactive
CO[Si](CCCOCC1CO1)(OC)OC (stereo unspecified),outcome,[1],inactive
same,outcome,[17],inactive
same,outcome,[2],inactive
same,outcome,[5],inactive
same,outcome,[18],inactive
same,outcome,[10],inactive
same,outcome,[11],inactive
same,outcome,[13],inactive
same,outcome,[16],inactive
Oc1ccc2c(c1)CCC2,outcome,[1],inactive
same,outcome,[17],inactive
same,outcome,[2],inactive
same,outcome,[4],inactive
same,outcome,[5],inactive
same,outcome,[6],inactive
same,outcome,[7],inactive
same,outcome,[8],inactive
same,outcome,[10],inactive
same,outcome,[11],inactive
same,outcome,[12],inactive
same,outcome,[16],inactive
CC(C)=CCCC(C)O (stereo unspecified),outcome,[1],inactive
same,outcome,[2],inactive
same,outcome,[3],inactive
same,outcome,[5],inactive
same,outcome,[6],inactive
same,outcome,[18],inactive
same,outcome,[8],inactive
same,outcome,[12],inactive
same,outcome,[16],inactive
OCC1CCCO1 (stereo unspecified),outcome,[1],inactive
same,outcome,[17],inactive
same,outcome,[2],inactive
same,outcome,[5],inactive
same,outcome,[18],inactive
same,outcome,[9],inactive
same,outcome,[10],inactive
same,outcome,[12],inactive
CC1=CCC(=O)O1,outcome,[1],inactive
same,outcome,[17],inactive
same,outcome,[2],inactive
same,outcome,[3],inactive
same,outcome,[4],inactive
same,outcome,[5],inactive
same,outcome,[8],inactive
same,outcome,[9],inactive
same,outcome,[10],inactive
same,outcome,[11],inactive
same,outcome,[12],inactive
same,outcome,[16],inactive
N#CCCOCCC#N,outcome,[1],inactive
same,outcome,[17],inactive
same,outcome,[2],inactive
same,outcome,[3],inactive
same,outcome,[4],inactive
same,outcome,[5],inactive
same,outcome,[6],inactive
same,outcome,[8],inactive
same,outcome,[9],inactive
same,outcome,[10],inactive
same,outcome,[11],inactive
same,outcome,[12],inactive
same,outcome,[13],inactive
C=CC(=O)OCC(F)(F)C(F)(F)C(F)(F)COC(=O)C=C,AC50,[1],19.8 µM (active)
same,outcome,[17],inactive
same,AC50,[2],20.7 µM (active)
same,outcome,[7],inactive
same,outcome,[18],inactive
same,outcome,[8],inactive
same,outcome,[10],inactive
same,outcome,[11],inactive
same,outcome,[12],inactive
same,outcome,[15],inactive
CN(C(=O)C(F)(F)C(F)(F)C(F)(F)F)[Si](C)(C)C,outcome,[1],inactive
same,outcome,[17],inactive
same,outcome,[2],inactive
same,outcome,[4],inactive
same,outcome,[18],inactive
same,outcome,[8],inactive
same,outcome,[11],inactive
same,outcome,[12],inactive
same,outcome,[15],inactive
same,outcome,[16],inactive
CC(O)C#CC(C)O (stereo unspecified),AC50,[1],99.5 µM (active)
same,outcome,[17],inactive
same,AC50,[2],39.5 µM (active)
same,AC50,[3],99.5 µM (active)
same,outcome,[8],inactive
same,outcome,[9],inactive
same,AC50,[11],151 µM (active)
same,outcome,[12],inactive
same,outcome,[13],inactive
same,outcome,[15],inactive
same,outcome,[16],inactive
CC(C)(C)c1cc(CCC(=O)NCCCCCCNC(=O)CCc2cc(C(C)(C)C)c(O)c(C(C)(C)C)c2)cc(C(C)(C)C)c1O,outcome,[1],inactive
same,outcome,[17],inactive
same,AC50,[2],0.811 µM (active)
same,outcome,[14],inactive
same,outcome,[5],inactive
same,outcome,[6],inactive
same,outcome,[18],inactive
same,outcome,[8],inactive
same,outcome,[9],inactive
same,outcome,[10],inactive
same,outcome,[11],inactive
same,outcome,[12],inactive
same,outcome,[16],inactive
CC(C)OC=O,outcome,[1],inactive
same,outcome,[2],inactive
same,outcome,[5],inactive
same,outcome,[6],inactive
same,outcome,[18],inactive
same,outcome,[12],inactive
same,outcome,[16],inactive
C[C@]12CC[C@H]3C(=CCc4cc(O)ccc43)[C@@H]1CCC2=O,outcome,[1],inactive
same,outcome,[2],inactive
same,outcome,[3],inactive
same,outcome,[4],inactive
same,outcome,[5],inactive
same,outcome,[6],inactive
same,outcome,[18],inactive
same,outcome,[8],inactive
same,outcome,[9],inactive
same,outcome,[10],inactive
same,outcome,[11],inactive
same,outcome,[13],inactive
same,outcome,[15],inactive
same,outcome,[16],inactive
O=S(=O)(O)c1ccc(Cl)cc1,outcome,[1],inactive
same,outcome,[17],inactive
same,outcome,[2],inactive
same,outcome,[3],inactive
same,outcome,[6],inactive
same,outcome,[18],inactive
same,outcome,[9],inactive
same,outcome,[10],inactive
same,outcome,[11],inactive
same,outcome,[16],inactive
